Potency data for 22 molecules are collected here from PubChem BioAssay (Tox21).

Results filed as inconclusive are left out. Where a call stands in place of a potency, no number is given. Active and inactive are the calls of the source. Calls come from the whole dose curve; as a rule, active = well fitted inhibition curve with a large enough effect in the repeat runs; inconclusive = weak or mixed curves; inactive = flat fitted curve, though single readings scatter.

Sequence of Voltage-gated inwardly rectifying potassium channel KCNH2 (Homo sapiens) (Q12809 whole entry, looked up): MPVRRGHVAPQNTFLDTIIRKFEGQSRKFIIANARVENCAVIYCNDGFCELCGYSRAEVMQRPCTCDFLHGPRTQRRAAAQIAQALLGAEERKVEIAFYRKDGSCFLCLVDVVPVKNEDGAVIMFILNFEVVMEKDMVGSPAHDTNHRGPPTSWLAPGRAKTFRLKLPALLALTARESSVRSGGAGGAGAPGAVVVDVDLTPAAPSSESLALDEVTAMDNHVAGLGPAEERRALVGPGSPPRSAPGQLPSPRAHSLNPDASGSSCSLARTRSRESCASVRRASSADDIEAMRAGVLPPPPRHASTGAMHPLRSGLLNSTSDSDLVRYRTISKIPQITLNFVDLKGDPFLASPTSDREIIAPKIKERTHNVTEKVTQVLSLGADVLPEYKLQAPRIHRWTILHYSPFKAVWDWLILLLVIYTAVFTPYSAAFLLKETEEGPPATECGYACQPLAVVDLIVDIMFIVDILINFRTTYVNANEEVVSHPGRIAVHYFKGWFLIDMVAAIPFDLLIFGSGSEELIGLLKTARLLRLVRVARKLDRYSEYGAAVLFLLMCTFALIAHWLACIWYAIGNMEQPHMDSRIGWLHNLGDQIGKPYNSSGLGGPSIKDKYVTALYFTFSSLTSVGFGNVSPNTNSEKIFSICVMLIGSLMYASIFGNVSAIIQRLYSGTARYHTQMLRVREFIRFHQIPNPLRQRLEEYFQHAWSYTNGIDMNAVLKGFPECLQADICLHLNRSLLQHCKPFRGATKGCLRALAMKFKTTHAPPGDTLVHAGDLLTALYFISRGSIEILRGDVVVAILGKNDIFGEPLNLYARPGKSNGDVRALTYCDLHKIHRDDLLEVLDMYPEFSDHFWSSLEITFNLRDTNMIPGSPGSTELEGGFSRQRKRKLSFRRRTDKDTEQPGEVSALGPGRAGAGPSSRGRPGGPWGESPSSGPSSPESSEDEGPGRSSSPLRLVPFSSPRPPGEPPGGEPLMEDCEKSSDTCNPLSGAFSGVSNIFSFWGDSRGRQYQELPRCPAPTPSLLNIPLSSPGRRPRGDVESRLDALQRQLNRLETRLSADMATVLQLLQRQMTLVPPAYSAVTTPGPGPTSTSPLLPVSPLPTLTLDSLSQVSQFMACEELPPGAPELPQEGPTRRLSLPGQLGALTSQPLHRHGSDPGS

This assay addresses Voltage-gated inwardly rectifying potassium channel KCNH2 (Homo sapiens) (UniProt Q12809). The assay is described as follows: Human Ether-a-go-go-Related Gene (hERG) channel small molecule antagonists: fluorescence cell-based qHTS assay (AID 1671200). Note: nearly all actives have a fitted effect of over 50% in size. The following applies: hERG-U2OS cells, FluxOR thallium flux fluorescence; series mostly up to 76.8 µM. A digest of the protocol: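 Fluorescence at 540 nm emission (480 nm excitation) was recorded kinetically for 2 min at 1-second intervals once the thallium-containing stimulus reached cells previously loaded with FluxOR II dye.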
(hERG is a cardiac potassium channel; its block is linked to QT prolongation.)
`CCOc1ccc(C(=O)OCCN(CC)CC)cc1`: the Potency result is “inactive”.

Take `CCCCCCOC(=O)CCCCC(=O)OCCCCCC`: the Potency entry was “inactive”.

For the molecule `CC1(C)C(O)C(C)(C)C1O` (configuration not stated), the Potency entry is “inactive”.

Take `Cc1[nH]c(=O)c(C#N)cc1-c1ccc2nccn2c1`: the Potency result was “inactive”.

On to `CN1CC(=O)NC1=N`, for which the Potency entry was “inactive”.

In the case of `CCCCCOC(=O)CCCCC`, the Potency entry was “inactive”.

On to `CC(C)(c1ccc(O)cc1)c1ccc(O)cc1`, for which the Potency result was “inactive”.

Consider `COc1cc(C(=O)N2CCCCCCC2)cc(OC)c1OC`, for which the Potency entry was “inactive”.

Turning to `CN(C)CCCNCCCN(C)C`, the Potency result was “inactive”.

For the molecule `CC(C)CNCC(C)C`, the Potency result is “inactive”.

As for `CCSC(=O)N(CC(C)C)CC(C)C`, the Potency result was “inactive”.

With `N[C@H]1CN(c2c(F)cc3c(=O)c(C(=O)O)cn(C4C[C@H]4F)c3c2Cl)CC12CC2` (some centres not stated), the Potency entry is “inactive”.

For `CC(NC(CCc1ccccc1)C(=O)O)C(=O)N1C(=O)N(C)CC1C(=O)O` (configuration not stated), the Potency result was “inactive”.

As to `CC(C)NC(=O)NC(C)C`, the Potency result was “inactive”.

As to `CCCN1CCCC[C@H]1C(=O)Nc1c(C)cccc1C`, the Potency entry is “inactive”.

On to `NS(=O)(=O)c1ccccc1Cl`, for which the Potency result is “inactive”.

Consider `O=C1NC(=O)[C@@]2(CCOc3ccc(F)cc32)N1`, for which the Potency entry was “inactive”.

Regarding `Nc1nc2c(ncn2COC(CO)CO)c(=O)[nH]1`, the Potency entry is “inactive”.

Turning to `CCOC(=O)[C@H](CCc1ccccc1)N[C@@H](C)C(=O)N1[C@H](C(=O)O)C[C@@H]2CCC[C@@H]21`, the Potency result is “inactive”.

With `CC(C)(C)c1ccc(O)c(O)c1`, the Potency entry was “inactive”.

For the molecule `COC(=O)c1ccc(C)cc1C1=NC(C)(C(C)C)C(=O)N1` (configuration not stated), the Potency result was “inactive”.

On to `C=C[Si](OC(=C)C)(OC(=C)C)OC(=C)C`, for which the Potency result is “inactive”.
